PLK1 PBD inh: qHTS for Inhibitors of PLK1-PDB (polo-like kinase 1 - polo-box domain): Primary Screen. Serine/threonine-protein kinase PLK1 (Homo sapiens), P53350. Plk1 PBD binding of FITC phosphopeptide, fluorescence polarization. Potency, µM, for inactives: max response, negative = inhibition, most hits filed as inhibitors. 360,000 tested, 2.8% active. AID 720504, 2013; note: series mostly up to about 57 µM; % is set by controls: 0 for no effect and ±100 for the full control effect; nearly all actives have a fitted effect of over 65% in size
Pin1 inh: qHTS Assay to Find Inhibitors of Pin1. Potency, µM (titrated, usually from 115 µM), without a hit: at the top dose activity, negative = inhibition, hits mostly inhibitors. AID 504891, 2011. Peptidyl-prolyl cis-trans isomerase NIMA-interacting 1 (Homo sapiens), Q13526. Pin1 FP peptide displacement, HiFluor488, 10 min. 390,000 tested, 0.009% active; active = well fitted inhibition curve with a large enough effect in the polarisation, with a control signal flat, not every such curve was filed as active; inconclusive = small, poorly fitted or top-dose-only effect, or effect the other way, or a change in a side signal; inactive = no such curve, though single readings can be large or run the other way; the % refers to the polarisation; note: % is set by controls: 0 for no effect and ±100 for the full control effect
Target sequence (Q13526 whole entry, looked up): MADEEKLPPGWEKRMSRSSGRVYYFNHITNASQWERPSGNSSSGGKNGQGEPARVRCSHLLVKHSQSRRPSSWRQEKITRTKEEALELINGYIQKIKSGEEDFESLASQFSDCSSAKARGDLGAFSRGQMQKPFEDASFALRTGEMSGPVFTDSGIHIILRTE
TDP1 block: qHTS Assay for Inhibitors of Tyrosyl-DNA Phosphodiesterase (TDP1); recombinant TDP1, AlphaScreen DNA substrate cleavage; Potency, µM (highest dose often 130 µM), for inactives: at the highest dose activity change, negative = inhibition, most hits filed as inhibitors; Tyrosyl-DNA phosphodiesterase 1 (Homo sapiens), Q9NUW8; 350,000 tested, 0.28% active; note: % is set by controls: 0 for no effect and ±100 for the full control effect; nearly all actives have a fitted effect of over 40% in size
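Recombinant E. coli-expressed Tdp1 (1 nM) preincubated with compound 15 min at RT, then 5'-biotin/3'-phosphotyrosine-FITC DNA substrate (15 nM) added for 5 min. AlphaScreen beads (10 ug/ml) added, 10 min RT; tyrosine-FITC cleavage read as signal loss.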
VDR inh: Inhibitors of the vitamin D receptor (VDR): qHTS; Vitamin D3 receptor (Homo sapiens), P11473; VDR-SRC2-3 peptide fluorescence polarization, 2 h; Potency, µM, inactives show max response, negative = inhibition, usual class: inhibitors; 400,000 tested, 0.93% active; AID 504847, 2011; note: % is set by controls: 0 for no effect and ±100 for the full control effect
Target sequence (P11473 whole entry, looked up): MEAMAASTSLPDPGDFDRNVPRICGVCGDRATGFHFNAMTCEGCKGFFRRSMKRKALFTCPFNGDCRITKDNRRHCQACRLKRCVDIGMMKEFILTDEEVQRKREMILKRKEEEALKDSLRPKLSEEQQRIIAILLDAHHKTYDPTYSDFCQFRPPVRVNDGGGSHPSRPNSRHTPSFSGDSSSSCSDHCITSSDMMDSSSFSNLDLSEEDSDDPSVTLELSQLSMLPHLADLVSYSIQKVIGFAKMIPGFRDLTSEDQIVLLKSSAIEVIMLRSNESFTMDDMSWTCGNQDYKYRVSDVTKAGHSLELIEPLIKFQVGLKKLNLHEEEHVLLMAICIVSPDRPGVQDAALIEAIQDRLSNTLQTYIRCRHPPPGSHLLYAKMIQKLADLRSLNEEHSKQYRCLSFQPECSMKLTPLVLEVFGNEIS
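Measured by FP: displacement of SRC2-3 coactivator peptide from VDR by library compounds, following a two-hour ambient incubation.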
ASM inhibitor: Inhibitors of Secretory Acid Sphingomyelinase (S-ASM): qHTS. Sphingomyelin phosphodiesterase (Homo sapiens), P17405. placental ASM, HMU-PC fluorogenic substrate, 60 min. Potency, µM (doses to about 57.5 µM), without a hit: top-dose activity change, negative = inhibition, hits mostly inhibitors. 340,000 tested, 0.006% active
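Steps: dispense placental human ASM, pin compound, wait 10 min at room temperature, add HMU-PC0 substrate at 9 uM final, incubate 60 min at 37 °C, add stop solution raising pH to 10, read fluorescence.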
Tb PFK inh: qHTS Assay to Find Inhibitors of T. brucei phosphofructokinase. AID 485367, 2010. 330,000 tested, 0.17% active. Potency, µM (highest dose often 57.5 µM), without a hit: at the top dose activity, negative = inhibition, most hits filed as inhibitors. T. brucei PFK, ADP-Glo luminescence. ATP-dependent 6-phosphofructokinase (Trypanosoma brucei brucei), O15648;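 note: 0% = uninhibited 1x PFK enzyme wells and -100% = no-enzyme wells; nearly all actives have a fitted effect of over 60% in size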
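In TEA buffer at pH 8.0 with 5 mM MgCl2, enzyme (1.25 nM) converted F6P (0.5 mM) and ATP (0.1 mM) for 45 min at room temperature. ADP product was read by luciferase luminescence.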
* = called active by the depositor; ? = inconclusive; . = not tested or not shown; [ ] = remark or other dose. Most compounds without a hit are left out; they make up all but 3.1% or so of the library. Unless noted, calls come from the whole dose curve; as a rule, active = well fitted curve in the direction sought with a large enough effect; inconclusive = small, poorly fitted or top-dose-only effect, or another doubt; inactive = no such curve, though single readings can be large; an effect the other way counts as inactive or inconclusive. Potency is the fitted concentration of half-maximal effect.

SMILES | PLK1 PBD inh | Pin1 inh | TDP1 block | VDR inh | ASM inhibitor | Tb PFK inh
O=C(CN1CCN(C(=O)c2ccco2)CC1)Nc1ccccc1 | -4% | 3% | 10% | -2% | 1% | -11%
O=C(O)c1cc(N=Nc2ccc(-c3ccc(N=Nc4ccc(O)c(C(=O)O)c4)cc3)cc2)ccc1O | . | . | ? | 13µM* | . | .
N=C1/C(=C\c2coc3ccccc3c2=O)C(=O)N=C2SC=CN12 | -13% | ? | . | -23% | 4% | -1%
CC1=NN(Cc2ccccc2)C(=O)/C1=C\c1ccc(N(C)C)cc1 | -2% | 38% | 9% | 1% | -14% | ?
CCN(CC)c1nc(C#N)nc(N2CCOCC2)n1 | . | 3% | 0% | -13% | . | .
c1ccc(Nc2nc(NCc3ccco3)nc3nccnc23)cc1 | . | ? | 50µM* | 0% | . | .
O=C(Nc1ccc2nc3n(c(=O)c2c1)CCCC3)c1cccnc1Cl | 19µM* | -2% | . | ? | 0% | .
Cn1c(=O)c(N)c2c3c(c(Br)ccc31)C(=O)c1ccccc1-2 | 0.6µM* | ? | 1% | -13% | ? | 1%
C/C=C/Cn1c(SCc2ccc(Cl)cc2)nc2c1c(=O)[nH]c(=O)n2C | ? | -3% | 4% | ? | -7% | -11%
O=c1[nH]c(=O)c2[nH]c(=S)[nH]c2[nH]1 | 8.4µM* | ? | . | ? | 99% | .
C=CCn1c(NC(=O)c2ccc(Br)o2)c(C(=O)OCC)sc1=S | 6.7µM* | -12% | -1% | 89µM* | 1% | -12%
CCn1c(Nc2ccccc2Cl)nc2ccccc21 | 27µM* | -4% | 8% | -1% | 0% | -6%
CC(C)(C)NC(=O)Cn1c(SCC(N)=O)nc2ccccc21 | 15µM* | -3% | 2% | ? | -1% | 0%
COc1ccccc1OCC(O)CN1C(=O)NC(C)(C)C1=O (stereo unspecified) | 27µM* | -3% | 0% | -16% | 0% | 0%
COc1ccc(-c2cc(=S)ss2)cc1 | . | . | . | 40µM* | . | .
O=C(CSc1ccccn1)Nc1ccc2[nH]c(=O)[nH]c2c1 | 27µM* | -2% | 0% | -3% | 3% | ?
CC(C)c1ccc(N2C(=O)CC(Sc3ncn[nH]3)C2=O)cc1 (stereo unspecified) | 27µM* | 21% | ? | 19% | 2% | 1%
COc1cc(CN2CCc3c([nH]c4ccccc34)C2)cc(OC)c1 | 8.4µM* | 1% | . | 50µM* | 1% | -1%
COc1cc(OC)c(C=Cc2ccncn2)c(OC)c1 | -6% | . | . | . | . | .
O=C(Nc1cc(N2CCOCC2)ncn1)c1ccc(F)cc1 | -16% | -4% | 5% | -17% | -6% | 2%
FC(F)(F)c1cc(Cl)c2nnc(-c3cccnc3)n2c1 | 0% | -7% | . | 16% | 3% | 6%
O=[N+]([O-])c1cc([N+](=O)[O-])c2cc3ccccc3nc2c1 | 0.42µM* | . | . | ? | -6% | -3%
CCCCCCCCCCCCCCCCCC(=O)OCC(C)O (stereo unspecified) | . | . | -7% | -2% | . | .
Cc1cccc(NC(=O)CNC(=O)Cn2ncc(Cl)c(Cl)c2=O)c1C | ? | ? | 14µM* | -20% | -3% | ?
O=C(OCC(=O)N1N=C(c2ccc(Cl)cc2)CC1c1ccco1)c1cncc(Br)c1 (stereo unspecified) | ? | 23% | -1% | 71µM* | -12% | 0%
SMILES | PLK1 PBD inh | Pin1 inh | TDP1 block | VDR inh | ASM inhibitor | Tb PFK inh
Cc1cc(C)c2nc(N3CCCN(C(=O)c4ccco4)CC3)c(C#N)cc2c1 | ? | 6% | -13% | 79µM* | 172% | 1%
Cc1cccc(NC(=O)C2CCN(c3ncnc4c3nc3n4CCCCC3)CC2)n1 | 27µM* | -9% | 0% | -24% | 3% | -7%
CC(=O)Nc1ccn(C2CC3OCC(NC(=O)C(NC(=O)OC(C)(C)C)C(C)OCc4ccccc4)C3O2)c(=O)n1 (stereo unspecified) | . | 2% | 4% | -13% | . | .
CC(C)c1ccc(NC(=O)C2C3C=CC(CC3)C2C(=O)O)cc1 (stereo unspecified) | -22% | 1% | . | -3% | 3% | .
CCOC(=O)c1cccc(NC(=O)NC(C)c2c(-n3cccc3)sc3c2CCN(C)C3)c1 (stereo unspecified) | . | ? | 7% | 10% | . | .
O=C(O)c1c(F)c(F)c(F)c(F)c1-c1ccc(Cl)cc1 | -5% | 1% | 3% | 1% | 3% | -4%
CCn1cc(CN2CCC(n3nccc3NC(=O)C3CCCC3)CC2)c(C)n1 | -6% | -1% | 1% | -16% | . | -6%
Cc1ccc(NS(=O)(=O)c2ccc3c(c2)CCC(C)(C)O3)cc1C | . | 89% | 0% | . | . | .
Cc1cc(C)cc(C(=O)NCC(=O)OCC(=O)N(C)c2ccccc2)c1 | 24µM* | -5% | 0% | -18% | 4% | 0%
CCCCOc1cccc(C2c3c(-c4cc(C)ccc4O)n[nH]c3C(=O)N2CCOC)c1 (stereo unspecified) | . | -10% | 6% | -1% | . | .
CCc1nnc(NC(=O)CSCc2cc(=O)n3nc(C)sc3n2)s1 | 3.4µM* | -5% | 1% | ? | 32% | 0%
CCOC(=O)CCCNC(=O)N1CCc2nc(-c3ccccc3)c3c(c2C1)CO[C@@H](C)C3 | . | . | 1%[12.3 µM] | . | . | .
C=CCNC(=S)Nc1ccc(N(C)C)cc1 | -24% | 0% | -1% | 79µM* | 1% | 0%
COC(=O)c1ccccc1N=C(SC)N(C)C | 30µM* | -22% | 5% | ? | 2% | -5%
CCCC1(c2ccccc2)NC(=O)N(CC(=O)N(C)Cc2c(F)cccc2Cl)C1=O (stereo unspecified) | 24µM* | 7% | 0% | ? | -3% | 3%
CN1CCN(NC(=O)c2cn(-c3ccccc3)nc2-c2cccs2)CC1 | ? | -5% | 7% | -9% | 0% | -4%
N#Cc1cc2c(OCC(O)CN3CCN(C(c4ccccc4)c4ccccc4)CC3)cccc2[nH]1 (stereo unspecified) | . | . | 12% | -1% | . | .
c1csc(CNc2cc(-c3ccoc3)ncn2)c1 | . | . | . | 20µM* | . | .
